# Source: the supplement of paper PMC8728848
# Only a selection was taken, and the strongest signals are over-represented in it overall.
# B1: EUL D1A second (Oryza sativa) (protein)
# chain: GAATACTIGGVPVHTVRVFSAAGEDYCLTVRNGTACLAPKNPRDDYQHWIKDMRHSNKIRDEEGYPAFALVNKVTGEAIKHSTGQGHPVKLVPYNPEYQDESVLWTESKDVGKGFRCIRMVNNIYLNFDAFHGDKDHGGIHDGTEIVLWKWCEGDNQRWKILPWILEQKLISEEDLNSAVDHHHHHH
# Tests used:
# Assay in all cases: glycan array binding signal (z-score within array); higher = stronger binding
# Conditions in all cases: glycan notation: IUPAC condensed, linker removed
# Gal3S(b1-4)GlcNAc = molecular target: Gal3S(b1-4)GlcNAc
# Summary of the method: (§1)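 Glycan array data came from 3228 arrays in the Consortium for Functional Glycomics database, and only arrays with an available protein sequence were kept. Glycan names were put into IUPAC-condensed notation, and columns mapping to the same glycan were averaged. The binding signal is a within-array Z-score, averaged across arrays of one protein sequence run at different concentrations or buffers and across linkers. A negative Z-score can be read as non-binding.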
# [1] = molecular target: Gal3S(b1-4)[Fuc(a1-3)]Glc6S
# Summary of the method: as §1
# [2] = molecular target: Gal3S(b1-4)[Fuc(a1-3)]GlcNAc
# Summary of the method: as §1
# Gal6S(b1-4)GlcNAc6S = molecular target: Gal6S(b1-4)GlcNAc6S
# Summary of the method: as §1
# GalNAc(a1-3)GalNAc = molecular target: GalNAc(a1-3)GalNAc
# Summary of the method: as §1
# [3] = molecular target: GalNAc(b1-3)Gal(a1-4)Gal(b1-4)GlcNAc(b1-3)Gal(b1-4)Glc
# Summary of the method: as §1
# [4] = molecular target: GalNAc(b1-3)Gal(a1-6)Gal(b1-4)Glc
# Summary of the method: as §1
# GalNAc3S(b1-4)GlcNAc3S = molecular target: GalNAc3S(b1-4)GlcNAc3S
# Summary of the method: as §1
# Glc(a1-4)Glc = molecular target: Glc(a1-4)Glc
# Summary of the method: as §1
# [5] = molecular target: GlcNAc(a1-4)Gal(b1-4)GlcNAc(b1-3)Gal(b1-4)[Fuc(a1-3)]GlcNAc(b1-3)Gal(b1-4)[Fuc(a1-3)]GlcNAc
# Summary of the method: as §1
# [6] = molecular target: GlcNAc(b1-3)Gal(b1-4)GlcNAc(b1-3)Gal(b1-4)GlcNAc(b1-2)Man(a1-3)[GlcNAc(b1-3)Gal(b1-4)GlcNAc(b1-3)Gal(b1-4)GlcNAc(b1-2)Man(a1-6)]Man(b1-4)GlcNAc(b1-4)GlcNAc
# Summary of the method: as §1
# [7] = molecular target: GlcNAc(b1-3)Gal(b1-4)GlcNAc(b1-3)Gal(b1-4)GlcNAc(b1-3)Gal(b1-4)GlcNAc(b1-2)Man(a1-3)[GlcNAc(b1-3)Gal(b1-4)GlcNAc(b1-3)Gal(b1-4)GlcNAc(b1-3)Gal(b1-4)GlcNAc(b1-2)Man(a1-6)]Man(b1-4)GlcNAc(b1-4)GlcNAc
# Summary of the method: as §1
# [8] = molecular target: GlcNAc(b1-4)[GlcNAc(b1-6)]GalNAc
# Summary of the method: as §1
# Kdn(a2-6)Gal(b1-4)GlcNAc = molecular target: Kdn(a2-6)Gal(b1-4)GlcNAc
# Summary of the method: as §1
# [9] = molecular target: Man(a1-2)Man(a1-3)[Man(a1-2)Man(a1-6)]Man(a1-6)[Man(a1-2)Man(a1-2)Man(a1-3)]Man
# Summary of the method: as §1
# [10] = molecular target: Man(a1-2)Man(a1-3)[Man(a1-2)Man(a1-6)]Man(a1-6)[Man(a1-2)Man(a1-2)Man(a1-3)]Man(b1-4)GlcNAc(b1-4)GlcNAc
# Summary of the method: as §1
# [11] = molecular target: Man(a1-2)Man(a1-6)[Man(a1-3)]Man(a1-6)[Man(a1-2)Man(a1-2)Man(a1-3)]Man
# Summary of the method: as §1
# [12] = molecular target: Neu5Ac(a2-3)Gal(b1-3)GlcNAc(b1-2)Man
# Summary of the method: as §1
# [13] = molecular target: Neu5Ac(a2-3)Gal(b1-3)GlcNAc(b1-6)GalNAc
# Summary of the method: as §1
# [14] = molecular target: Neu5Ac(a2-3)Gal(b1-3)[Fuc(a1-4)]GlcNAc
# Summary of the method: as §1
# [15] = molecular target: Neu5Ac(a2-3)Gal(b1-3)[GlcNAc(b1-6)]GalNAc
# Summary of the method: as §1
# [16] = molecular target: Neu5Ac(a2-3)Gal(b1-3)[Neu5Ac(a2-6)]GlcNAc(b1-3)[Fuc(a1-3)[Gal(b1-4)]GlcNAc(b1-6)]Gal(b1-4)Glc
# Summary of the method: as §1
# [17] = molecular target: Neu5Ac(a2-3)Gal(b1-4)GlcNAc(b1-3)Gal(b1-4)GlcNAc(b1-3)Gal(b1-4)GlcNAc(b1-2)Man(a1-3)[Neu5Ac(a2-3)Gal(b1-4)GlcNAc(b1-3)Gal(b1-4)GlcNAc(b1-3)Gal(b1-4)GlcNAc(b1-2)Man(a1-6)]GalNAc
# Summary of the method: as §1
# [18] = molecular target: Neu5Ac(a2-3)Gal(b1-4)[Fuc(a1-3)]GlcNAc(b1-3)Gal(b1-4)[Fuc(a1-3)]GlcNAc(b1-3)Gal(b1-4)[Fuc(a1-3)]GlcNAc
# Summary of the method: as §1
# [19] = molecular target: Neu5Ac(a2-3)Gal(b1-4)[Fuc(a1-3)]GlcNAc(b1-3)GalNAc
# Summary of the method: as §1
# Neu5Ac(a2-6)Gal(b1-4)Glc = molecular target: Neu5Ac(a2-6)Gal(b1-4)Glc
# Summary of the method: as §1
# [20] = molecular target: Neu5Ac(a2-6)Gal(b1-4)GlcNAc(b1-2)Man(a1-3)[Man(a1-6)]Man(b1-4)GlcNAc(b1-4)GlcNAc
# Summary of the method: as §1
# [21] = molecular target: Neu5Ac(a2-6)Gal(b1-4)GlcNAc(b1-3)Gal(b1-4)GlcNAc
# Summary of the method: as §1
# [22] = molecular target: Neu5Ac(a2-6)Gal(b1-4)GlcNAc(b1-3)Gal(b1-4)GlcNAc(b1-3)Gal(b1-4)GlcNAc
# Summary of the method: as §1
# [23] = molecular target: Neu5Ac(a2-6)Gal(b1-4)GlcNAc(b1-3)[Neu5Ac(a2-6)Gal(b1-4)GlcNAc(b1-6)]GalNAc
# Summary of the method: as §1
# [24] = molecular target: Neu5Ac(a2-6)Gal(b1-4)GlcNAc(b1-6)[Gal(b1-3)GlcNAc(b1-3)]Gal(b1-4)Glc
# Summary of the method: as §1
# [25] = molecular target: Neu5Ac(a2-6)GlcNAc(b1-4)GlcNAc
# Summary of the method: as §1
# [26] = molecular target: Neu5Ac(a2-8)Neu5Ac(a2-3)[GalNAc(b1-4)]Gal(b1-4)Glc
# Summary of the method: as §1
# Neu5Gc(a2-3)Gal(b1-4)Glc = molecular target: Neu5Gc(a2-3)Gal(b1-4)Glc
# Summary of the method: as §1
binder,measurement,setting,value
B1,glycan array binding signal (z-score),Gal3S(b1-4)GlcNAc,0.255
same,glycan array binding signal (z-score),[1],2.74
same,glycan array binding signal (z-score),[2],2.4
same,glycan array binding signal (z-score),Gal6S(b1-4)GlcNAc6S,0.99
same,glycan array binding signal (z-score),GalNAc(a1-3)GalNAc,-0.302
same,glycan array binding signal (z-score),[3],-0.809
same,glycan array binding signal (z-score),[4],-0.495
same,glycan array binding signal (z-score),GalNAc3S(b1-4)GlcNAc3S,-0.9
same,glycan array binding signal (z-score),Glc(a1-4)Glc,0.317
same,glycan array binding signal (z-score),[5],2.44
same,glycan array binding signal (z-score),[6],0.61
same,glycan array binding signal (z-score),[7],0.539
same,glycan array binding signal (z-score),[8],-0.443
same,glycan array binding signal (z-score),Kdn(a2-6)Gal(b1-4)GlcNAc,-1.38
same,glycan array binding signal (z-score),[9],-0.985
same,glycan array binding signal (z-score),[10],1.93
same,glycan array binding signal (z-score),[11],0.706
same,glycan array binding signal (z-score),[12],3.06
same,glycan array binding signal (z-score),[13],-0.587
same,glycan array binding signal (z-score),[14],0.596
same,glycan array binding signal (z-score),[15],0.412
same,glycan array binding signal (z-score),[16],1.26
same,glycan array binding signal (z-score),[17],3.53
same,glycan array binding signal (z-score),[18],-0.112
same,glycan array binding signal (z-score),[19],2.61
same,glycan array binding signal (z-score),Neu5Ac(a2-6)Gal(b1-4)Glc,0.113
same,glycan array binding signal (z-score),[20],0.117
same,glycan array binding signal (z-score),[21],0.827
same,glycan array binding signal (z-score),[22],-2.05
same,glycan array binding signal (z-score),[23],2.81
same,glycan array binding signal (z-score),[24],0.242
same,glycan array binding signal (z-score),[25],-0.238
same,glycan array binding signal (z-score),[26],0.083
same,glycan array binding signal (z-score),Neu5Gc(a2-3)Gal(b1-4)Glc,0.509
